Data taken from PubChem BioAssay (NCI).
The panel holds about 83,000 compounds, 20% with a hit somewhere; the sample as a whole holds those more often.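 Method: cells in 96-well plates; compound added at one concentration; 48 h incubation; percent growth measured; values under 10 scored active.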 Activity calls are given as the source filed them.

Tests used:
Assay in all cases: NCI-60 one-dose screen, 48 h (100 = growth as untreated, 0 = no growth, -100 = all killed)
Settings in all cases: 10 µM unless noted
[1] = system: NCI-H23 lung
[2] = system: NCI-H226 lung
[3] = system: NCI-H322M lung
[4] = system: HOP-62 NSCLC
[5] = system: NCI-H460 lung
[6] = system: HOP-92 NSCLC
[7] = system: NCI-H522 lung
[8] = system: A549/ATCC NSCLC
[9] = system: 786-0 renal
[10] = system: DU-145 prostate
[11] = system: K-562 leukemia
[12] = system: MALME-3M melanoma
[13] = system: MDA-MB-231 breast
[14] = system: RXF 393 renal
[15] = system: SF-268 CNS
[16] = system: SF-295 CNS
[17] = system: SF-539 CNS
[18] = system: UACC-257 melanoma
[19] = system: M14 melanoma

Measured: growth

O=C1C2=C(CCN(Cc3ccccc3)C2)N2CCN=C2N1Cc1ccc(F)cc1F
inactive: [1] 32.2% | [2] 29% | [3] 45.4% | [4] 33.6% | [5] 15.5% | [6] 41.9% | [7] 24.2% | [8] 26.7% | [9] 55.2% | [10] 32.6% | [11] 33.1% | [12] 41.5% | [13] 20.4% | [14] 55% | [15] 40.2% | [17] 40.1% | [18] 13.6% | [19] 35.9%
active: [16] 5.35%

O=C1NN(C(=O)c2ccc(O)cc2)C(c2ccccc2)=N/C1=C\c1cn(-c2ccccc2)nc1-c1ccccc1
inactive: [1] 98.3% | [2] 103% | [3] 97% | [4] 92% | [5] 100% | [6] 94.9% | [7] 85% | [8] 99.7% | [9] 94% | [10] 92% | [11] 93.7% | [12] 99% | [13] 106% | [14] 107% | [15] 96.8% | [16] 95% | [17] 89.1% | [18] 93.8% | [19] 96.2%

CCOc1cc(C2C(Cl)C(=O)N2n2cnnc2)ccc1O (centres undefined)
inactive: [1] 97.2% | [2] 106% | [3] 97% | [4] 74% | [5] 104% | [6] 91.9% | [7] 86.2% | [8] 90.5% | [9] 92.7% | [10] 110% | [11] 104% | [12] 99.5% | [13] 106% | [14] 93.4% | [15] 92.4% | [16] 105% | [17] 101% | [18] 88.9% | [19] 95.4%

COc1cc(-c2cccc([N+](=O)[O-])c2)c(-c2nc(-c3ccccc3)c(-c3ccccc3)n2C2CC2)cc1OC
inactive: [1] 68% | [2] 62.5% | [3] 71.9% | [4] 92.6% | [5] 55.5% | [6] 34.6% | [7] 44% | [8] 44.7% | [9] 73.3% | [10] 87.1% | [11] 32.6% | [12] 74.2% | [13] 72.4% | [14] 69.1% | [15] 77% | [16] 42.7% | [17] 88.5% | [18] 56.8% | [19] 40%

CC(C)n1nc(C#Cc2cccc(O)c2)c2c(N)ncnc21
active: [1] -28.4% | [2] -41.8% | [3] -30.3% | [4] -52.5% | [5] -5.33% | [6] -70.5% | [7] -44.5% | [8] -60% | [9] -72% | [10] -6.9% | [11] -23% | [12] -74.9% | [13] -67.7% | [14] -87.2% | [15] -49.4% | [16] -71.9% | [17] -75.4% | [18] -41.4% | [19] -63.8%

CS(=O)(=O)c1ccc(-c2[nH]c3ccc(F)cc3c2/C=N/O)cc1
inactive: [1] 94.3% | [2] 92.8% | [3] 90.1% | [4] 80.7% | [5] 105% | [6] 87.6% | [7] 82% | [8] 82% | [9] 95.8% | [10] 97.2% | [11] 89.4% | [12] 105% | [13] 89.2% | [14] 104% | [15] 93% | [16] 100% | [17] 88.8% | [18] 86.7% | [19] 96.6%

C=C(C)[C@@H]1CC[C@]2(CN)CC[C@]3(C)[C@H](CC[C@@H]4[C@@]5(C)CCC(N)[C@@](C)(CO)[C@@H]5CC[C@]43C)[C@@H]12 (some centres undefined)
inactive: [1] 53% | [2] 89.6% | [3] 34.4% | [6] 51.7% | [14] 58.4% | [16] 87.8%
active: [4] -89.2% | [5] -75.7% | [7] -77.5% | [8] -82.3% | [9] -92.9% | [10] -38.1% | [11] -69.8% | [12] -85.9% | [13] -80.9% | [15] -79.5% | [17] -72.6% | [18] -88.7% | [19] -81.8%

Oc1ccccc1-c1nc2ccccn2c1NCCN1CCOCC1
inactive: [1] 100% | [2] 101% | [3] 91.7% | [4] 76.8% | [5] 99.2% | [6] 85.2% | [7] 84% | [8] 91.9% | [9] 92.4% | [10] 102% | [11] 83% | [12] 96.2% | [13] 92.7% | [14] 109% | [15] 96.1% | [16] 98% | [17] 97.2% | [18] 96.2% | [19] 96.5%

COc1ccc(N=c2nc3sc4cc(Cl)ccc4n3c(N)c2C#N)cc1
inactive: [1] 66.5% | [2] 24.4% | [3] 93.4% | [4] 102% | [5] 102% | [6] 88.4% | [7] 88.6% | [8] 62.4% | [9] 22.1% | [10] 105% | [11] 98.9% | [12] 77.4% | [13] 76.4% | [14] 52% | [15] 60.1% | [17] 103% | [18] 61.6% | [19] 70.6%
active: [16] -3.63%

CNC(=O)c1c(NC(=O)c2ccc(C(C)(C)C)cc2)sc2c1CCC(=O)C2
active: [1] 6.65% | [2] -2.45% | [5] 1.8% | [6] -22.3% | [7] -37% | [11] 5.54% | [12] -12.8% | [13] -20.5% | [14] -11.3% | [16] 2.19% | [17] -51.9% | [19] 3.53%
inactive: [3] 35.4% | [4] 17% | [8] 15.8% | [9] 29.3% | [10] 27.7% | [15] 14% | [18] 16.8%

COc1cc2c(cc1OC)-c1ccc3cc4c(cc3c1N(CCCn1ccnc1)C2)OCO4
inactive: [1] 16.6% | [2] 51.9% | [3] 76.9% | [4] 24.9% | [6] 26.8% | [8] 56.2% | [9] 35.1% | [10] 39.6% | [11] 20.4% | [12] 47.8% | [13] 56.7% | [14] 57.8% | [15] 34.4% | [16] 27.7% | [17] 13.3% | [18] 52.8% | [19] 27.1%
active: [5] 6.34% | [7] -19.1%

Nc1ccc(S(=O)(=O)Nc2ccsc2-c2nc(-c3ccccc3)no2)cc1
inactive: [1] 83.5% | [2] 84.5% | [3] 83.3% | [4] 35.8% | [5] 40.1% | [6] 62.2% | [7] 30.2% | [8] 42.7% | [9] 86% | [10] 76.5% | [11] 13.5% | [12] 70.5% | [13] 61.8% | [14] 83.3% | [15] 67.2% | [16] 69.8% | [17] 75.6% | [18] 67.2% | [19] 32.1%

N[C@H]1CCC[C@@H]1NCCCCN1C(=O)c2cccc3cccc(c23)C1=O
inactive: [1] 71% | [2] 83.8% | [3] 54.9% | [4] 76.2% | [5] 39.4% | [6] 51.4% | [7] 57.1% | [8] 53.3% | [9] 54.8% | [10] 43.4% | [11] 65.9% | [12] 104% | [13] 52.4% | [14] 63.9% | [15] 48.1% | [16] 71.9% | [17] 29.7% | [18] 104% | [19] 53.1%

C[C@@H]1C(=O)N(C[C@@H](Cc2ccccc2)NC(=O)OCc2ccccc2)[C@]1(Cc1ccccc1)C(=O)OCc1ccccc1
inactive: [1] 37.1% | [2] 36.3% | [3] 56.4% | [4] 67.3% | [5] 38.3% | [6] 30.1% | [7] 44.3% | [8] 22.8% | [9] 52.9% | [10] 78.3% | [11] 36.5% | [12] 24.9% | [13] 41.9% | [14] 34.8% | [15] 56.7% | [16] 21.4% | [17] 59.6% | [18] 19.7% | [19] 44.8%

N=c1ccn2c(n1)OC1C(O)C(CO)OC12 (centres undefined)
active: [5] -9.72% | [19] -25.5%
inactive: [1] 24.7% | [2] 45.1% | [3] 63.8% | [4] 24.5% | [6] 49.2% | [7] 35.9% | [8] 16.2% | [9] 15% | [10] 11.7% | [11] 94.5% | [12] 43.5% | [13] 91.7% | [14] 28.7% | [15] 40.9% | [16] 36.7% | [17] 25.1% | [18] 54.6%

C=C(Cl)COC(=O)C(C)(C)O
inactive: [1] 99.4% | [2] 113% | [3] 90% | [4] 105% | [5] 104% | [6] 103% | [7] 93.8% | [8] 94% | [9] 101% | [10] 102% | [11] 93.7% | [12] 98.7% | [13] 121% | [14] 111% | [15] 101% | [16] 102% | [17] 102% | [18] 92.2% | [19] 103%
